Hit rate of the full screen: of about 2,300 compounds, about 790 (34%) were called active. The rule behind the calls is not given here. The list shows a part of the results. Entries with a potency or affinity are not part of this list.

The nature of the assay: THP-1 cell cytotoxicity, dose response, cytotoxicity control for non-replicating M. tuberculosis project (AID 489025). The settings on record: THP-1 cell viability; series mostly up to 40 µM.
With `C=C(C)C1CC=C(C)/C(=N/NC(=O)CNc2ccc(OCC)cc2)C1` (stereo not given), the compound was classed as inactive.

Consider `CC(C)OC(=O)c1c2c(n3ccccc13)C(=O)c1ccccc1C2=O`, for which the outcome was inactive. As to `COc1cc(C(=O)ON=C2C=C(C)C(=O)C(C)=C2)cc(OC)c1OC`, the compound was called inactive. In the case of `COc1ccc(CCNc2cc(-c3ccccc3)nc3ncnn23)cc1`, the outcome was inactive.

With `Cc1nn2c(NCCN(C)C)c3c(nc2c1-c1ccccc1)CCCC3`, the call was inactive. Consider `O=C(OCn1nnc2ccccc2c1=O)c1ccc(Br)o1`, for which the compound was called inactive. Consider `COc1cccc(C(=O)OCn2nnc3ccccc3c2=O)c1OC`, for which the outcome was inactive. With `Cc1cccc(Cn2ccc(NC(=O)c3ccc4c(c3)OCO4)n2)c1` the entry was “inactive”; with `Cc1ccc(NC(=O)COC(=O)CCc2c[nH]c3ccccc23)cc1[N+](=O)[O-]`, “inactive”.

With `O=C(NCCC1=CCCCC1)c1ccc(F)cc1`, the outcome was inactive.

Take `Cc1ccc(NC(=O)CNc2ccc(OC(C)C)cc2)cc1`: the compound was called inactive. Take `Cc1ccc(NC(=O)COCC(=O)Nc2ccc(C)cc2)cc1`: the compound was called inactive. In the case of `COc1ccc(C(=O)C2CCCN(C(=O)c3ccc(CSC)o3)C2)cc1F` (stereo not given) it was “inactive”; in that of `CSc1ccc(C(=O)C2CCCN(Cc3cc4ccccc4[nH]3)C2)cc1` (stereo not given), “inactive”. Consider `COC(=O)c1ccccc1NC(=O)C1CC(c2ccc(F)cc2)=NO1` (stereo not given), for which the outcome was inactive. Turning to `CC(=O)OCCN(C)c1cc(SC(C)C)c2nonc2c1[N+](=O)[O-]`, the call was inactive.

On to `CCCNC(=O)COC(=O)c1cc2c(=O)n3ccccc3nc2s1`, for which the compound was classed as inactive. With `Cc1csc(=Nc2cccnc2)n1CC1CCCCC1` the entry was “inactive”; with `Cc1ccc2c(CC(=O)OCC(=O)Nc3ccc(Cl)cn3)coc2c1`, “inactive”; with `O=C(Oc1ccccc1)c1cc2ccccc2o1`, “inactive”.

With `CCc1ccc(OCCCC(=O)Nc2nccs2)cc1`, the outcome was inactive. In the case of `COc1ccc(NC(=O)CO/N=C2/CCCc3nonc32)c(OC)c1` it was “inactive”. In the case of `Cc1cc(C(=O)COc2cccc3cccnc23)c(C)n1C` it was “inactive”; in that of `O=C(Oc1cccc2cccnc12)c1cccc(-n2cnnn2)c1`, “inactive”; in that of `O=C(Oc1cccc2cccnc12)c1cccc([N+](=O)[O-])c1`, “inactive”. For the compound `O=C(Oc1ccccc1Cl)c1ccc2c(=O)n3c(nc2c1)CCC3`, the call was inactive. In the case of `S=c1[nH]c2ccccc2o1` it was “inactive”; in that of `O=C1CC(N2CCN(Cc3ccccc3)CC2)C(=O)N1CCc1ccccc1` (stereo not given), “inactive”. In the case of `O=C1C=CC(=O)N1N(c1ccccc1)c1ccccc1` it was “inactive”; in that of `Cc1c(C(=O)NNC(=O)c2csc(N3CCOCC3)n2)oc2ccccc12`, “inactive”. With `COC(=O)C1=C(C(=O)OC)C(c2cc(Cl)ccc2O)c2sc(=O)[nH]c2S1` (stereo not given) the entry was “inactive”; with `O=c1oc2ccccc2c2c1nnn2CCO`, “inactive”; with `Cc1ccc(-c2cc(C(F)(F)F)n3nc(C(=O)NCCCn4ccnc4)cc3n2)cc1C`, “inactive”. Turning to `Clc1ccc(-c2ccc(CNCc3ccccn3)o2)cc1`, the compound was classed as inactive.

With `c1ccc(-c2nc(NCCCn3ccnc3)c3ccccc3n2)cc1`, the result was inactive. With `Clc1cccc(-c2ccc(CNCc3ccccn3)o2)c1` the entry was “inactive”; with `Fc1ccc(-c2ccc(CNCc3ccccn3)o2)cc1Cl`, “inactive”; with `O=C(NCCC1=CCCCC1)c1ccc(Br)o1`, “inactive”.

For the compound `CC(=O)c1cccc(NC(=O)C2COc3ccccc3O2)c1` (stereo not given), the outcome was inactive. For the compound `CCCc1cc(=O)n2[nH]c(C)c(-c3ccccc3)c2n1`, the compound was called inactive. With `Cc1ccc(C(=O)CCNc2ccc(Br)cc2)o1` the entry was “inactive”. In the case of `CC(=O)n1cc(/C=C2/N=C(c3ccccc3)OC2=O)c2ccccc21` it was “inactive”; in that of `CCCOC(=O)c1ccc(-c2ccc(C=O)o2)cc1`, “inactive”; in that of `Cc1cccc(C)c1N1C(=O)CC(N2CCSCC2)C1=O` (stereo not given), “inactive”. With `Cc1ccc(-c2noc(CCC(=O)Nc3cccc(C#N)c3)n2)cc1` the entry was “inactive”; with `O=C(COC(=O)c1cccc([N+](=O)[O-])c1)NCc1cccs1`, “inactive”. `CCCOC(=O)c1ccc(NC(=O)Cc2cccs2)cc1`: the compound was called inactive.

Turning to `COC(=O)N/N=C/c1ccc([N+](=O)[O-])s1`, the compound was classed as inactive. In the case of `CCOC(=O)N/N=C\c1ccc([N+](=O)[O-])s1` it was “inactive”. Take `C/C(Cn1nnc([N+](=O)[O-])n1)=N\NC(=O)c1ccncc1`: the compound was classed as inactive. With `Brc1c(CSc2nncc3ccccc23)nc2ccccn12` the entry was “inactive”; with `CCN(CC)c1ccc2cc(C(=O)NCc3ccc(F)cc3)c(=N)oc2c1`, “inactive”; with `O=c1oc2ccccc2nc1/C=C(\O)c1ccc(Br)cc1`, “inactive”.

On to `C/C(=N/NC(=O)c1ccco1)c1ccc(Br)s1`, for which the compound was classed as inactive. With `CC(C)(C)NCC1(CO)SC(N)=NC1=O` (stereo not given) the entry was “inactive”; with `O=C(C/C=N\OCc1ccc([N+](=O)[O-])cc1)Nc1ccc(F)cc1F`, “inactive”; with `COc1n[nH]c(C(=O)Nc2cc(F)ccc2C)c1[N+](=O)[O-]`, “inactive”. Turning to `CCc1cc2c3c(c1)C(C)CC(C)(C)N3C(=O)/C2=C1\SC(=O)NC1=O` (stereo not given), the result was inactive.

`O=C(COC(=O)COc1ccc(Nc2ccccc2)cc1)NCc1ccco1`: the compound was called inactive. In the case of `COc1ccccc1N1CCN(C(=O)c2ccc([N+](=O)[O-])s2)CC1`, the compound was called inactive. In the case of `COC(=O)CC(=O)N1CCN(c2ccc(Cl)c(Cl)c2)CC1` it was “inactive”.

Take `CC(C)(C)c1ccc(OCCCC(=O)NC2=NCCS2)cc1`: the outcome was inactive. With `COc1cc(C=O)ccc1OCCOCCOc1ccc(Cl)cc1` the entry was “inactive”; with `O=C1/C(=C\c2ccco2)SC(=S)N1c1ccc(O)cc1`, “inactive”.

Turning to `CCOc1cc(C=O)cc(N=Nc2cccc([N+](=O)[O-])c2)c1O`, the call was inactive. Turning to `O=C(Oc1ccccc1)c1cccc(COC(=O)c2cnccn2)c1`, the compound was called inactive. For the compound `CCOC(=O)C1CSC(CC(=O)Nc2ccc(Cl)c(Cl)c2)C(=O)N1` (stereo not given), the compound was called inactive. With `CC(C)(C)NC(=O)C(=O)NNC(=O)COc1ccc(Br)cc1` the entry was “inactive”.

For `CC(/C=C/c1ccccc1)=N\NC(=O)c1ccc2c(c1)OCCO2`, the outcome was inactive. With `O=C(N/N=C\C=C\c1ccco1)c1cncc(Br)c1` the entry was “inactive”; with `CCC(=O)c1ccc(OC(=O)c2ccc(Br)o2)cc1`, “inactive”.

On to `Cc1cc(C)n2[nH]c(=O)c(N=Nc3cccc(Cl)c3)c2n1`, for which the result was inactive.

In the case of `Clc1ccc2c(N3CCCC3)ccnc2c1`, the result was inactive. With `Cc1ccc2[nH]c(C)c(CCNC(=O)c3cc4cc([N+](=O)[O-])ccc4oc3=O)c2c1`, the result was inactive.

As to `CCc1ccc(OCCCC(=O)NCc2ccco2)cc1`, the call was inactive. In the case of `COc1ccc(OCCOC(=O)c2cccs2)cc1` it was “inactive”; in that of `O=C(COc1ccc([N+](=O)[O-])cc1)NNC(=O)c1cccs1`, “inactive”. With `CCCOC(=O)c1ccc(OC(=O)c2ccco2)cc1` the entry was “inactive”; with `Cc1cc2n(n1)SC(Nc1ccccc1)N2` (stereo not given), “inactive”; with `c1ccc2[nH]c(NC3=NCCC3)nc2c1`, “inactive”. With `O=C(COC(=O)c1cc(Br)ccc1Cl)NC1CCCC1` the entry was “inactive”; with `COC(=O)COc1ccc2c(-c3cccc([N+](=O)[O-])c3)cc(=O)oc2c1`, “inactive”. As for `O=C(CN1CCC(NC(=O)c2cccc(F)c2)CC1)Nc1ccc(Br)cc1`, the compound was called inactive.

With `NC(=O)C1(N2CCCCC2)CCN(C2CC(=O)N(CCc3ccccc3)C2=O)CC1` (stereo not given), the result was inactive.

For the compound `c1ccc(OCc2nn3c(-c4ccccn4)nnc3s2)cc1`, the outcome was inactive. For `c1ccc(OCc2nnc3sc(-c4cccs4)nn23)cc1`, the result was inactive. In the case of `CCOC(=O)Cn1cc(C#N)c2cccc(CC)c21` it was “inactive”; in that of `Cc1occc1C(=O)N/N=C/C(Br)=C\c1ccccc1`, “inactive”; in that of `O=C(O)c1ccccc1-c1ccccc1C(=O)Nc1nc2ccccc2s1`, “inactive”. On to `Cc1oc(=O)c(NC(=O)c2ccccc2)cc1C(=O)c1ccccc1`, for which the result was inactive.

In the case of `O=C(COC(=O)c1ccc(O)cc1O)c1ccc2c(c1)OCO2`, the outcome was inactive. In the case of `O=C(COC(=O)c1cc(Br)ccc1O)Nc1ccc2c(c1)OCO2` it was “inactive”; in that of `COc1ccc(OC(=O)c2cc3ccccc3o2)cc1`, “inactive”. Regarding `CCCC(O)(CCC)C(=O)NNc1ccc(C)cc1`, the result was inactive. For `O=c1[nH][nH]c(-c2ccccc2O)c1C(C[N+](=O)[O-])c1cccc(Cl)c1` (stereo not given), the compound was called inactive.

Regarding `CCCC(=O)N1CCC(Cc2ccccc2)CC1`, the compound was called inactive. In the case of `CC(C)[C@H]1CN=C2N(C[C@H](C)NC(=O)CCC3CCCCC3)[C@H](Cc3ccc(O)cc3)CN21` it was “inactive”; in that of `C[C@@H]1CN=C2N(CCNC(=O)CCC3CCCCC3)[C@H](Cc3ccc(O)cc3)CN21`, “inactive”; in that of `O=C(CN1CCC(Cc2ccccc2)CC1)NC(=O)NC1CCCCC1`, “inactive”.

Regarding `O=C(c1ccccc1)C1CN(Cc2ccccc2)CCC1(O)c1ccccc1` (stereo not given), the compound was called inactive.

In the case of `CC(C)CNc1nc(=S)nc(N(C)C)[nH]1`, the compound was classed as inactive. Take `O=C(COc1ccc(Br)cc1)Nc1ccc([N+](=O)[O-])cn1`: the compound was classed as inactive. In the case of `COc1ccc(Cc2nnc(-c3ccccc3)o2)cc1` it was “inactive”; in that of `O=C(Nc1nccs1)c1sc2ccccc2c1Cl`, “inactive”; in that of `CCn1nnc(NC(=O)c2sc3ccccc3c2Cl)n1`, “inactive”. As for `NC1CCN(c2c(F)cc3c(=O)c(C(=O)O)cn(C4CC4)c3c2Cl)C1` (stereo not given), the compound was called inactive. In the case of `Cc1ccc(NC(=O)COC(=O)C(NS(=O)(=O)c2ccc(Cl)cc2)C(C)O)cc1C` (stereo not given) it was “inactive”; in that of `CCOCCOC(=O)c1ccc(NC(=O)C2COc3ccccc3O2)cc1` (stereo not given), “inactive”. Turning to `CCc1ccccc1NC(=O)C1COc2ccccc2O1` (stereo not given), the compound was called inactive. In the case of `CCOC(=O)c1cc2cc3ccccc3cc2oc1=O` it was “inactive”; in that of `Cc1ccc2nc(CCc3nc4ccc(C)cc4[nH]3)[nH]c2c1`, “inactive”. With `O=C(COC(=O)CC1CCCC1)Nc1ccc(Cl)cn1` the entry was “inactive”; with `CCOc1ccc(OCC(=O)Nc2ccc(OC)cc2)cc1`, “inactive”. With `CCOC(=O)c1nn(-c2ccccc2)c2nc(Nc3ccccc3)cc(=O)n12` the entry was “inactive”; with `CC(=O)c1ccc(OC(=O)c2ccc(-n3nc(C)cc3C)cc2)cc1`, “inactive”; with `Cc1cc(C)n(-c2ccc(C(=O)Oc3ccc4c(c3)OCO4)cc2)n1`, “inactive”. Take `O=C(OCc1c(Cl)cccc1Cl)c1ccccn1`: the call was inactive.

For `CCCN1C(=O)S/C(=C\c2ccc(N3CCOCC3)o2)C1=O`, the compound was classed as inactive.

For `COc1ccc2oc(=O)c(/C(C)=N/NC(=O)c3ccncc3)cc2c1`, the result was inactive.

On to `C/C(=N\Nc1ccc(Cl)cc1)c1c(O)cc(C)oc1=O`, for which the call was inactive.

Source of the values: PubChem BioAssay AID489025 (Southern Research Specialized Biocontainment Screening …, 2010).
